From PubChem BioAssay (NCI)
Compounds without any hit were thinned out: in the full panel of roughly 83,000, 20% have a hit.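 Single-dose data. Exposure time 48 hours. Values below 10 considered active.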 Values without a mark were called inactive. Active and inactive are the calls of the source.

Columns and labels:
Test in all cases: NCI-60 one-dose screen, 48 h (100 = growth as untreated, 0 = no growth, -100 = all killed)
Conditions in all cases: 10 µM unless noted
[1] = tested on: NCI-H23 lung
[2] = tested on: NCI-H226 lung
[3] = tested on: NCI-H322M lung
[4] = tested on: HOP-62 NSCLC
[5] = tested on: NCI-H460 lung
[6] = tested on: HOP-92 NSCLC
[7] = tested on: NCI-H522 lung
[8] = tested on: A549/ATCC NSCLC
[9] = tested on: 786-0 renal
[10] = tested on: COLO 205 colon
[11] = tested on: DU-145 prostate
[12] = tested on: K-562 leukemia
[13] = tested on: MALME-3M melanoma
[14] = tested on: MDA-MB-231 breast
[15] = tested on: RXF 393 renal
[16] = tested on: SF-268 CNS
[17] = tested on: SF-295 CNS
[18] = tested on: SF-539 CNS
[19] = tested on: UACC-257 melanoma
[20] = tested on: M14 melanoma

Compound | growth [1] | growth [2] | growth [3] | growth [4] | growth [5] | growth [6] | growth [7] | growth [8] | growth [9] | growth [10] | growth [11] | growth [12] | growth [13] | growth [14] | growth [15] | growth [16] | growth [17] | growth [18] | growth [19] | growth [20]
COc1ccc(-c2n[nH]nc2-c2cc3ccccc3s2)cc1O | 27.9% | 51.6% | 58.8% | 24.1% | 10.1% | 49.9% | -5.47% (active) | 15% | 33.6% | 51.4% | 25.1% | 5.55% (active) | 74.7% | -3% (active) | 16.4% | 37% | 26.9% | -13.4% (active) | 50.2% | 12.4%
Cc1ccc2oc(=O)cc(-c3sc(N4CCCCC4)nc3-c3ccccc3)c2c1 | 90.9% | 90.4% | 81.8% | 89.7% | 91.1% | 92.1% | 89% | 99.6% | 99.8% | 97.3% | 98.5% | 97.8% | 86% | 88.1% | 101% | 87.9% | 102% | 94.7% | 105% | 97.3%
Cc1cc(N=O)cc(C(C)(C)C)c1O | 97% | 85.8% | 95.6% | 90% | 101% | 73% | 90.2% | 73.5% | 103% | 92.3% | 103% | 98.2% | 88.4% | 95.1% | 105% | 100% | 99% | 103% | 75.1% | 92.2%
N#CC1=C(N)Oc2ccc3ccccc3c2C1c1ccccc1 (stereo not given) | 43.9% | 51.6% | 62.1% | 39.7% | 21.7% | 62.6% | 34.7% | 51% | 35.5% | 32.6% | 51.2% | 14.9% | 42.3% | 47% | 23.3% | 52.2% | 4.96% (active) | 11.4% | 61.7% | 13.6%
Fc1ccc(Nc2nnc(-c3ccc(Cl)cc3)o2)cc1 | 95% | 93.8% | 103% | 89.5% | 105% | 95.5% | 74% | 81.3% | 104% | 94.2% | 107% | 70.6% | 95.6% | 85.9% | 100% | 99.3% | 102% | 103% | 88.9% | 95.4%
NC(N)=N/N=C/c1ccc(-c2ccc(-c3ccc(Cl)cn3)s2)cc1 | 101% | 88.6% | 96.7% | 93.8% | 88.1% | 58.3% | 97.6% | 71.4% | 63.8% | 28.7% | 94.4% | 1.08% (active) | 101% | 76.8% | 59.2% | 88.2% | 102% | 85.9% | 109% | 94.7%
C=C(C)[C@@H]1CC[C@]2(c3nnc(-c4ccncc4)o3)CC[C@]3(C)[C@H](CC[C@@H]4[C@@]5(C)CCC(=O)NC(C)(C)[C@@H]5CC[C@]43C)[C@@H]12 | 94.7% | 87.8% | 94.3% | 97.9% | 98.5% | 71.9% | 93.9% | 92.8% | 96.2% | 109% | 108% | 80.5% | 101% | 89.8% | 97.9% | 89.5% | 99.4% | 96.9% | 97.9% | 99%
Cc1cc(N2CCOCC2)nc(N(CCCNc2ccnc3cc(Cl)ccc23)Cc2ccco2)n1 | 35.3% | 74.7% | 28.7% | 12.9% | 18.8% | 34% | 40.2% | 18.9% | 42.1% | 3.4% (active) | 52.6% | 4.98% (active) | 53.6% | 19.6% | 21.2% | 50.7% | 16.6% | -2.57% (active) | 85% | -3.48% (active)
Cc1cc(N2CCCC2)nc(N(CCNc2ccnc3cc(Cl)ccc23)Cc2ccco2)n1 | 9.57% (active) | 24.9% | 19.7% | 43.3% | 15.8% | -15% (active) | 49.9% | 48% | 4.55% (active) | 15.9% | 50.3% | -1.93% (active) | 28.2% | 11.7% | -0.497% (active) | 55.5% | 18.8% | -10.7% (active) | 69.8% | -63.2% (active)
COc1ccc(C2(Cl)c3ccccc3N(c3ccccc3)c3ccccc32)cc1 | -14.8% (active) | -27.8% (active) | 9.96% (active) | 8.43% (active) | -55.2% (active) | -14.7% (active) | -3.22% (active) | 9.18% (active) | -48.8% (active) | -42.8% (active) | 16.8% | 8.99% (active) | -57% (active) | -23.8% (active) | -28.4% (active) | 15.4% | -36.6% (active) | -20.3% (active) | -41.5% (active) | -55.1% (active)
Cc1ccc(NC2CC(=O)N(c3c(C)cc(C)cc3C)C2=O)c(C)c1 (stereo not given) | 108% | 109% | 101% | 110% | 108% | 94.5% | 98.6% | 102% | 105% | 123% | 105% | 98.2% | 97.7% | 103% | 124% | 101% | 111% | 102% | 99.6% | 107%
c1cnc2[nH]cc(-c3csc(-c4cn(CCCN5CCCCC5)c5ccccc45)n3)c2c1 | 79.7% | 77% | 83.8% | 54.6% | 10.1% | 35.1% | 79.2% | 58.3% | 56.3% | -74% (active) | 67% | -45.4% (active) | -55% (active) | 45% | 52.3% | 58.9% | 88.8% | -48.5% (active) | 92% | -77.8% (active)
O=c1[nH]ncc(Br)c1Br | -57% (active) | 112% | 94.7% | 90.2% | 65.9% | 62.3% | -41.3% (active) | 69.3% | 71.6% | 22.4% | 54.4% | 3.3% (active) | -7.27% (active) | 28.7% | -85.5% (active) | -18.3% (active) | 102% | 93.5% | -36.7% (active) | -84.8% (active)
CC(C)c1cc(C(=O)O)c(O)c(C(C)C)c1.CC(C)c1cc(C(=O)O)c(O)c(C(C)C)c1.[Mn] | 110% | 103% | 110% | 112% | 102% | -39.3% (active) | 79.5% | 99.9% | 101% | 112% | 108% | 94.8% | 103% | 103% | 129% | 96.2% | 107% | 105% | 98.8% | 107%
CCCNc1nc(N(C)O)nc(N(C)O)n1 | 41.3% | 62.9% | 41.5% | 16.6% | 11.5% | 45.2% | 37% | 41.3% | 7.79% (active) | 9.94% (active) | 24.9% | 50.7% | 83.2% | 39.5% | 39% | 35.2% | 21.5% | 27.1% | 56.2% | 20.7%
